# Reference: the supplement of paper PMC8728848
# Only a selection was taken, and the strongest signals are over-represented in it overall.
# Legend:
# Assay in all cases: glycan array binding signal (z-score within array); higher = stronger binding
# Conditions in all cases: glycan notation: IUPAC condensed, linker removed
# Gal3S4S(b1-4)GlcNAc = system: Gal3S4S(b1-4)GlcNAc
# Procedure, shortened: (§1)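 The binding signal is a Z-score computed within each array. Data were drawn from 3228 arrays in the Consortium for Functional Glycomics database, restricted to those with a known protein sequence. Scores were averaged over arrays of the same protein sequence at different concentrations or buffers, and over linkers, and negative values can be taken as non-binding.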
# Gal6P(b1-4)GlcNAc = system: Gal6P(b1-4)GlcNAc
# Procedure, shortened: as §1
# Gal6S(b1-3)GlcNAc6S = system: Gal6S(b1-3)GlcNAc6S
# Procedure, shortened: as §1
# Gal6S(b1-3)GlcNAc = system: Gal6S(b1-3)GlcNAc
# Procedure, shortened: as §1
# Gal6S(b1-4)Glc6S = system: Gal6S(b1-4)Glc6S
# Procedure, shortened: as §1
# Gal6S(b1-4)Glc = system: Gal6S(b1-4)Glc
# Procedure, shortened: as §1
# Gal3S6S(b1-4)GlcNAc6S = system: Gal3S6S(b1-4)GlcNAc6S
# Procedure, shortened: as §1
# Gal4S6S(b1-4)GlcNAc = system: Gal4S6S(b1-4)GlcNAc
# Procedure, shortened: as §1
# Gal6S(b1-4)GlcNAc = system: Gal6S(b1-4)GlcNAc
# Procedure, shortened: as §1
substance,measurement,setting,value
AgI/IIC123-GFP (Streptococcus mutans),glycan array binding signal (z-score),Gal3S4S(b1-4)GlcNAc,-0.466
Epa22,glycan array binding signal (z-score),Gal3S4S(b1-4)GlcNAc,-0.476
same,glycan array binding signal (z-score),Gal6P(b1-4)GlcNAc,-0.491
same,glycan array binding signal (z-score),Gal6S(b1-3)GlcNAc6S,2.55
same,glycan array binding signal (z-score),Gal6S(b1-3)GlcNAc,1.89
same,glycan array binding signal (z-score),Gal6S(b1-4)Glc6S,7.08
same,glycan array binding signal (z-score),Gal6S(b1-4)Glc,1.51
LcI (Legionella pneumophila),glycan array binding signal (z-score),Gal3S6S(b1-4)GlcNAc6S,-0.439
AgI/II Vhelical-GFP (Streptococcus mutans),glycan array binding signal (z-score),Gal3S6S(b1-4)GlcNAc6S,1.08
"SiiE (Salmonella typhimurium), A0A0H3NVH0",glycan array binding signal (z-score),Gal4S6S(b1-4)GlcNAc,-0.799
"SpGH101 (Streptococcus pneumoniae), Q8DR60",glycan array binding signal (z-score),Gal6S(b1-3)GlcNAc,-0.229
"BambL (Burhholderia ambifaria), Q0B4G1",glycan array binding signal (z-score),Gal6S(b1-4)GlcNAc,-0.314
